Assay outcomes deposited in PubChem BioAssay by The Scripps Research Institute Molecular Screening Center.
PLCb3 inh – blocks human PLC-beta3 enzyme activity. Q01970. Purified PLC-beta3, fluorogenic substrate, fluorescence. inhibition, % at 12.2 µM. hit rate 0.18% among 370,000; in the data active = inhibition above about 11%;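 also: 0% = median of compound wells on plate and 100% = full blocker control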
MsrA inhibitor – bovine MsrA inhibition; inhibition, % at 15.5 µM; hit rate 0.75% among 360,000; purified bovine MsrA, absorbance read-out;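 also: 0% = vehicle wells with enzyme and 100% = reference inhibitor wells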
PLC-gamma1 inh – PLC-gamma1 (human) inhibition, primary screen | P19174 | purified PLC-gamma1, fluorogenic substrate, fluorescence | inhibition, % at 12.2 µM | hit rate 0.84% among 370,000 | AID 720700; in the data active = inhibition above about 9.5%
bovine MsrA act – bovine methionine sulfoxide reductase A activation | purified bovine MsrA, absorbance read-out | activation, % at 10.6 µM | hit rate 0.3% among 360,000 | AID 602163; in the data active = activation above about 7.5%;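 also: 0% = vehicle and 100% = reference activator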
MsrA inh confirm – confirmation of bovine MsrA inhibitors; shares compounds with MsrA inhibitor; purified bovine MsrA, absorbance read-out; inhibition, % at 15.5 µM; hit rate 41% among 2,300; AID 651822;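 also: coupled to thioredoxin reductase with NADPH and selenocystamine and DMSO as substrate; 0% = vehicle only and 100% = full effect of reference inhibitor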
The depositor's hits bear a star; i = inactive; . = not tested or not shown. A selection: hits, their analogues and other compounds. The true share with any hit is near 1.9%. Rule as the data show it, unless noted: active = inhibition above about 4.5%; inactive = the rest.

SMILES	PLCb3 inh	MsrA inhibitor	PLC-gamma1 inh	bovine MsrA act	MsrA inh confirm
O=C(Nc1cc([N+](=O)[O-])ccc1N1CCOCC1)c1cccs1	-8	0	-1	-3	.
CC(=O)c1cccc(Oc2cc(NN3CCCCC3)c([N+](=O)[O-])cc2[N+](=O)[O-])c1	0	18*	-2	-4	12*
CCOC(=O)NC(NC(=S)Nc1ccc(OC)cc1)C(Cl)(Cl)Cl (stereo unspecified)	-1	1	0	-10	.
COc1ccc([N+](=O)[O-])cc1NC(=O)COC(C)=O	-6	2	-3	-4	.
CC1(CC(=O)N/N=C/c2cc(Br)c(O)cc2O)OCCO1	-54	6.1*	-14	-11	5.3*
C[C@@H]1CN([C@@H](C)CO)C(=O)CCCn2cc(nn2)CO[C@H]1CN(C)C(=O)Nc1cccc(F)c1	-1	1	1	.	.
Cc1ccc(S(=O)(=O)NCCc2cccs2)cc1	-5	0	-1	-4	.
CCOc1ncccc1C(=O)Nc1ccc2c(c1)OCO2	-5	5.0*	-1	-3	5
COc1ccc(/C=C/C(=O)C2(O)CCCCC2)cc1	-10	5.2*	-1	-6	3
COC(=O)[C@@]12C[C@@H](CC(=O)N3CCN(C(=O)C4CC4)CC3)C(=O)N(CCc3ccc(OC)c(OC)c3)C1=CCC(C)(C)C2	0	0	1	.	.
O=C(c1cc(-c2ccc(Cl)cc2)n[nH]1)N1CCc2ccccc2C1	-10	0	4	-3	.
Cc1c(N=Nc2ccc(O)cc2)c(=O)n(-c2ccccc2)n1C	10	5.2*	5	-7	4
NC(=N\N=Cc1ccco1)/C(N)=N/N=Cc1ccco1	6	4.8*	5	0	6.4*
C=CCO[C@H]1CN(C(=O)OC)[C@@H](c2ccccc2Br)C[C@H]1OCC=C	4	0	1	.	.
Cc1cccc(NC(=O)/C(C#N)=C/c2ccc[nH]2)c1C	-7	3	-2	-2	.
Cc1ccc(C)c(NC(=O)/C(C#N)=C/c2ccc[nH]2)c1	-9	9.3*	4	-6	11*
Nc1nc2ccccc2n1/N=C/c1ccc(Br)cc1	-13	1	-17	-5	.
Cc1ccc(-c2nc(=S)c3c(n2CCN2CCOCC2)CC(C)(C)OC3)cc1	-7	4	-6	-13	.
CCOC(=O)C1=CC[C@@H](c2ccccc2)C(C#N)(C#N)[C@H]1/C=C/c1ccccc1	-2	0	-2	.	.
CN1c2ccsc2C(O)=C(C(=S)Nc2ccc(F)c(Cl)c2)S1(=O)=O	i	6.5*	-482	-13	5.1*
COc1ccc(Oc2cc(NN3CCCCC3)c([N+](=O)[O-])cc2[N+](=O)[O-])cc1OC	2	4.9*	0	-2	3
COc1ccc(/C=N/NC(=O)c2ccc(CN3c4cccc5cccc(c45)S3(=O)=O)cc2)cc1	-335	5.0*	-279	0	5.2*
COc1ccc(/C=C(\NC(=O)c2ccco2)C(=O)Nc2ccc(C(C)=O)cc2)cc1	-6	5.4*	-3	-9	6.2*
O=[N+]([O-])c1ccc(Oc2cccc3cccnc23)c([N+](=O)[O-])c1	-7	7.3*	-6	-11	4
CCCC[C@H](C(=O)N(C)c1cccc(OC)c1)[C@@H](O)c1ccc(C(C)=O)cc1	3	.	2	.	.
SMILES	PLCb3 inh	MsrA inhibitor	PLC-gamma1 inh	bovine MsrA act	MsrA inh confirm
O=C(COC(=O)C1=NN(c2ccccc2)C(=O)CC1)Nc1ccc([N+](=O)[O-])cc1C(F)(F)F	-5	12*	-3	-2	11*
Cc1cc(C)cc(C(=O)OCCCN(C)C2CN(Cc3cn(Cc4cccc(F)c4)nn3)S(=O)(=O)C2)c1 (stereo unspecified)	0	.	3	.	.
COC(=O)CSc1nc2sc3c(c2c(=O)n1-c1ccccc1)CCN(C)C3	-189	4.7*	-172	-11	2
CCn1c(SCC(=O)NN=Cc2ccc(C(=O)O)cc2)nc2ccccc21	3	.	-4	.	.
CN(C)CC(C)(C)CN=Cc1c(O)[nH]c2ccccc12	-7	6.0*	-1	-6	1
Cc1oc(/C=N/NC(=O)CC2(C)OCCO2)cc1Br	2	0	6	-9	.
CNc1ncnc(Sc2nc(N)nc3nc[nH]c23)c1[N+](=O)[O-]	-12	5.3*	-1	-10	5.5*
CCOC(=O)/C(C#N)=C1/C=Nc2ccccc2N1	-13	2	-13	0	.
N#C/C(=C/c1ccc(CNS(=O)(=O)c2ccccc2)o1)C(N)=O	1	4	2	-13	.
NC(=O)c1ccsc1NC(=O)COC(=O)/C=C/c1ccccc1[N+](=O)[O-]	0	11*	-3	-1	9.4*
